# According to PubChem BioAssay (NCI):
# About 83,000 compounds went through this panel and 20% of them were active in at least one assay; those are over-represented in the sample as a whole.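 Note: values are percent growth. 100 is the growth of untreated cells, values between 100 and 0 indicate rising inhibition; between -100 and 0 indicates cell death.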 Values without a mark were called inactive. The source made the active and inactive calls. Rule for the calls: active = growth percent below 10; inactive = the rest.
# Columns and labels:
# Test in all cases: NCI-60 one-dose screen, 48 h (100 = growth as untreated, 0 = no growth, -100 = all killed)
# Conditions in all cases: 10 µM
# NCI-H23 lung = test system: NCI-H23 lung
# NCI-H226 lung = test system: NCI-H226 lung
# NCI-H322M lung = test system: NCI-H322M lung
# HOP-62 NSCLC = test system: HOP-62 NSCLC
# NCI-H460 lung = test system: NCI-H460 lung
# NCI-H522 lung = test system: NCI-H522 lung
# A549/ATCC NSCLC = test system: A549/ATCC NSCLC
# 786-0 renal = test system: 786-0 renal
# COLO 205 colon = test system: COLO 205 colon
# DU-145 prostate = test system: DU-145 prostate
# K-562 leukemia = test system: K-562 leukemia
# MALME-3M melanoma = test system: MALME-3M melanoma
# MDA-MB-231 breast = test system: MDA-MB-231 breast
# RXF 393 renal = test system: RXF 393 renal
# SF-268 CNS = test system: SF-268 CNS
# SF-295 CNS = test system: SF-295 CNS
# SF-539 CNS = test system: SF-539 CNS
# UACC-257 melanoma = test system: UACC-257 melanoma
# M14 melanoma = test system: M14 melanoma
# HCT-15 colon = test system: HCT-15 colon
Structure (SMILES),growth (NCI-H23 lung),growth (NCI-H226 lung),growth (NCI-H322M lung),growth (HOP-62 NSCLC),growth (NCI-H460 lung),growth (NCI-H522 lung),growth (A549/ATCC NSCLC),growth (786-0 renal),growth (COLO 205 colon),growth (DU-145 prostate),growth (K-562 leukemia),growth (MALME-3M melanoma),growth (MDA-MB-231 breast),growth (RXF 393 renal),growth (SF-268 CNS),growth (SF-295 CNS),growth (SF-539 CNS),growth (UACC-257 melanoma),growth (M14 melanoma),growth (HCT-15 colon)
CCCC1(CC(=O)O)OCCc2c1[nH]c1ccccc21 (stereo not given),93.4%,98.4%,109%,107%,109%,37.2%,99.3%,103%,229%,114%,156%,98.8%,103%,100%,103%,102%,112%,103%,112%,107%
CC1(C)OC2=C(CC1Br)C(=O)C(=O)c1ccccc12 (stereo not given),-64.3% (active),-6.31% (active),27.1%,-88.1% (active),3.62% (active),-67.6% (active),-39.9% (active),-40.4% (active),-87.8% (active),-95.1% (active),-5.94% (active),-90.9% (active),-25.1% (active),-97.9% (active),-87.6% (active),-84.5% (active),-82% (active),-89.3% (active),-91.2% (active),-58.5% (active)
O=C(Nc1cccc(-n2cc(-c3ccncc3)c(-c3ccc(O)c(Cl)c3)n2)c1)c1cc(C(F)(F)F)cc(C(F)(F)F)c1,57.5%,75.9%,74.3%,78.9%,21.5%,24.3%,33.7%,71.4%,94.8%,73.5%,35.9%,70.4%,-45% (active),33.5%,76.8%,24.9%,56.1%,66.9%,59.6%,44.9%
COc1cc(CNCCCCCCN2C(=O)c3cccc4cccc(c34)C2=O)ccc1O,84%,96.4%,67.3%,70.3%,78.1%,60.9%,64.3%,58.3%,45.8%,80.9%,35.3%,36.3%,81.5%,52%,88.7%,69%,85.3%,89.4%,78.2%,74.7%
O=C1/C(=C/c2ccc(Cl)cc2)SC(=Nc2ccc(Cl)cc2)N1Cc1nc2ccccc2[nH]1,78.7%,81.5%,95.4%,68.6%,85.3%,76.4%,70.8%,92.3%,98%,93.7%,58.2%,48.9%,59.2%,91.5%,74.4%,68.2%,101%,87.2%,92.4%,64.1%
c1ccc2c(-c3nc(N4CCOCC4)c4c5c(sc4n3)CCCCCC5)cccc2c1,107%,93.8%,110%,101%,104%,91.2%,97.7%,103%,114%,119%,115%,97%,96.7%,95.9%,102%,98.1%,98.9%,110%,110%,100%
O=C1NC(=O)N(Cc2ccccc2)CC1Br (stereo not given),52.6%,83.2%,104%,79.2%,96.7%,-9.22% (active),102%,63%,64.9%,104%,37.4%,77.8%,89.3%,68%,80.2%,136%,86.5%,82.1%,11.4%,45.2%
CC(C)(C)c1cc(Br)cc(C(C)(C)C)c1O,107%,97.5%,96.7%,120%,117%,115%,91.1%,103%,113%,113%,101%,103%,116%,101%,113%,97.8%,104%,104%,115%,105%
O=[N+]([O-])c1ccc(N/N=C/c2cccc3ccccc23)nc1,102%,121%,105%,110%,117%,84.8%,92.4%,99.2%,102%,124%,85.4%,168%,101%,112%,121%,126%,102%,102%,104%,91.1%
Cc1ccc(C)c(C(O)(c2cc(C)ccc2C)C2(O)CCCCC2)c1,88.5%,82.7%,104%,112%,95.7%,61.4%,92.9%,90.6%,96.7%,104%,87.3%,91.7%,96.9%,91%,94.2%,95.9%,94.6%,102%,98.6%,94.5%
Cn1c([N+](=O)[O-])cnc1/C=C1\Oc2ccc(Cl)cc2C1=O,-12.7% (active),-27.2% (active),11.4%,-17.2% (active),-44.3% (active),-50.3% (active),-40.9% (active),-23.2% (active),-41.6% (active),-17.1% (active),1.86% (active),-55% (active),-22.5% (active),-70.5% (active),-32.1% (active),-17.3% (active),-50.3% (active),-41.7% (active),-33% (active),-8.74% (active)
FC(F)(F)c1ccc(-c2cnc(-n3cc(COCCN4CCCCC4)nn3)nc2NC2CCCCCC2)cc1,67.7%,78.7%,54.4%,52.4%,-68.3% (active),-12.8% (active),10.6%,51.1%,-93.4% (active),57.7%,-48.4% (active),-86.3% (active),11.1%,-3.46% (active),33.2%,-56.8% (active),-66.8% (active),-89.7% (active),-87.6% (active),3.73% (active)
N=C(N)c1ccc(-c2ccc(-c3ccco3)o2)cc1,94.8%,77.8%,67%,81.7%,62.8%,95%,68.7%,79.9%,-90.2% (active),88.2%,7.46% (active),53%,52.4%,62.5%,74.4%,61.4%,83.1%,64.2%,74%,31.2%
COc1cccc(-c2cc(-c3cccc(NS(C)(=O)=O)c3)nc(N)c2C#N)c1O,26.7%,74.5%,34.6%,52.1%,8.75% (active),0.405% (active),31%,49.4%,-6.05% (active),15.1%,17.1%,-5.49% (active),53.7%,29.3%,42.6%,-1.4% (active),3.03% (active),79.8%,41.3%,26.7%
CCOC(=O)c1ccc(NC(=O)Nc2ncc(Cl)cc2Cl)cc1,93.9%,95.3%,99.3%,104%,93.3%,-37.6% (active),40.7%,92.9%,130%,111%,79.4%,111%,94%,100%,104%,96.5%,96.2%,14.7%,94.7%,102%
